# Reference: PubChem BioAssay
# Calls of active or inactive are those of the source.
# How the values were obtained:
# Albumin (Bos taurus) = Albumin (Bos taurus) (UniProt P02769); experiment: bovine serum albumin binders on microarray, profiling panel, artefact control for SMM control protein annotation, biochemical, small-molecule microarray, Alexa647 label, 635/667 nm fluorescence (AID 1118); conditions: BSA-A647 binding, fluorescence 635 nm, higher = more signal;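 also: score merges 667 nm emission intensity and signal-to-noise per printed compound spot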
# Chain of Albumin (Bos taurus) (P02769 whole entry, looked up): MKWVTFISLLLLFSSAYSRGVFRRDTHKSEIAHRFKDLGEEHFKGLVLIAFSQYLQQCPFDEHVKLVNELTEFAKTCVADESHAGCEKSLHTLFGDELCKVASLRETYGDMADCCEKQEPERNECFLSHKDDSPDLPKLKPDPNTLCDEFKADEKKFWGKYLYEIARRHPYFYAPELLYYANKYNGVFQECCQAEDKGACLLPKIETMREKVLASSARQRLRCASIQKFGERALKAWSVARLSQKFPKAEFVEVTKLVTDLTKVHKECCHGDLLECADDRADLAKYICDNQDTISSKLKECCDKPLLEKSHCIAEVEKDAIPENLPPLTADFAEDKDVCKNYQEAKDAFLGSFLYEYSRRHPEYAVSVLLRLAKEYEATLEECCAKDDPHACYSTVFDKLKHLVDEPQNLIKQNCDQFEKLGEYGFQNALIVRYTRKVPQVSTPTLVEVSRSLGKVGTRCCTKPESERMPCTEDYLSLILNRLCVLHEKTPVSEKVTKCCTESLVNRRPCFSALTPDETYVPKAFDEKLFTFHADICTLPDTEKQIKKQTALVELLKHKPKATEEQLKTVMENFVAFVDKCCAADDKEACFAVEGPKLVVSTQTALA
# [1] = small-molecule microarray binders of probe aXIP, primary screen, biochemical, NeuroSMM set, 635/667 nm fluorescence (AID 1119); conditions: higher = more signal, called active from +8 up or from −8 down;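 also: probe is the protein aXip251-270 applied at 1 µg/mL to compound-printed slides; binding of probe to printed compounds measured as 667 nm fluorescence plus signal to noise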
# [2] = small-molecule binders of probe aNOTCH3, primary screen, biochemical, small-molecule microarray, 635/667 nm fluorescence (AID 1120); conditions: higher = more signal;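 also: probe is a biotin-tagged antibody raised against NOTCH3 rather than NOTCH3 protein; score merges spot fluorescence near 667 nm with spot signal to noise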
# [3] = small-molecule binders of probe aNOTCH2, primary screen, biochemical, small-molecule microarray, 635/667 nm fluorescence (AID 1121); conditions: higher = more signal;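 also: score merges feature fluorescence read at 667 nm with its signal to noise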
# [4] = biological target: Carbonic anhydrase 2 (Homo sapiens) (UniProt P00918); experiment: CAII small-molecule binders, profiling panel, biochemical, small-molecule microarray, Alexa647-labelled CAII (AID 1122); conditions: CAII-A647 binding fluorescence, higher = more signal
# [5] = COS7 lysate on small-molecule microarray, probe aHis, 635 nm (AID 1123); conditions: COS7 cell lysate, fluorescence, higher = more signal;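 also: z-score combines 667nm fluorescence intensity with signal-to-noise per printed compound spot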
# [6] = compound binding in COS7 lysate, probe aLAP1, primary screen, cell lysate, small-molecule microarray (AID 1124); conditions: probe aLAP1, fluorescence, higher = more signal;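 also: lysate comes from COS7 cells expressing LAP1 and is applied at 0.3 µg/mL; score merges spot fluorescence near 667 nm with signal-to-noise over triplicate slides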
# Sam68 (KHDRBS1) = experiment: Sam68 small-molecule binders, primary screen, biochemical, small-molecule microarray, 635 nm fluorescence (AID 1125); conditions: small-molecule microarray binding, higher = more signal;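 also: score merges 667 nm channel intensity with signal to noise over triplicate slides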
# [7] = tested on: Chordin-like protein 2 (CHRDL2); experiment: CHRDL2 small-molecule binders, primary screen, biochemical, small-molecule microarray, 635 nm fluorescence (AID 1126); conditions: small-molecule microarray binding, fluorescence 635 nm; higher = more signal;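 also: printed compound slides probed with Chrdl2 protein at 4 µg/mL for 1 h at 4 C; score merges 667 nm emission intensity with signal to noise over three replicate slides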
# [8] = biological target: Concanavalin-A (Canavalia ensiformis) (UniProt P02866); experiment: ConA small-molecule binders, primary screen, artefact control for SMM control protein annotation, biochemical, small-molecule microarray, Alexa647 label, 635 nm (AID 1127); conditions: ConA-A647 binding fluorescence, higher = more signal;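 also: z combines 667 nm emission intensity with signal-to-noise across three replicate slides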
# Chain of Concanavalin-A (Canavalia ensiformis) (P02866 whole entry, looked up): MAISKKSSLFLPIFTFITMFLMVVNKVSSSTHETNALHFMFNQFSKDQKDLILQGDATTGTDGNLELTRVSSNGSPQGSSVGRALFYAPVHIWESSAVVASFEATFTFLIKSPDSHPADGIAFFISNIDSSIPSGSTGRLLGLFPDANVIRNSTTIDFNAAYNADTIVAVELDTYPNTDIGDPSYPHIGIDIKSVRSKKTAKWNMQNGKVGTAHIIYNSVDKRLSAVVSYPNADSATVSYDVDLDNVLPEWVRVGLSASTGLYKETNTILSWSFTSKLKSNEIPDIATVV
# [9] = anti-His antibody binders, primary screen, artefact control for SMM control protein annotation, biochemical, small-molecule microarray, 635 nm fluorescence (AID 1128); conditions: anti-His Alexa647 antibody binding, higher = more signal;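 also: score merges feature fluorescence with signal-to-noise for each printed compound spot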
# [10] = tested on: Human papillomavirus type 1a E7 protein (residues 1-88); experiment: HPV1a E7 small-molecule binders, primary screen, biochemical, small-molecule microarray, residues 1-88, 635 nm (AID 1129); conditions: small-molecule microarray binding, fluorescence 635 nm; higher = more signal
# [11] = biological target: Focal adhesion kinase 1 (Homo sapiens) (UniProt Q05397); experiment: small-molecule microarray binders of FAK, primary screen, biochemical, 635/667 nm fluorescence, BSA, DTT (AID 1130); conditions: PTK2 binding, 635 nm fluorescence, higher = more signal;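 also: composite of spot emission at 667 nm and signal to noise over triplicate slides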
# Chain of Focal adhesion kinase 1 (Homo sapiens) (Q05397 whole entry, looked up): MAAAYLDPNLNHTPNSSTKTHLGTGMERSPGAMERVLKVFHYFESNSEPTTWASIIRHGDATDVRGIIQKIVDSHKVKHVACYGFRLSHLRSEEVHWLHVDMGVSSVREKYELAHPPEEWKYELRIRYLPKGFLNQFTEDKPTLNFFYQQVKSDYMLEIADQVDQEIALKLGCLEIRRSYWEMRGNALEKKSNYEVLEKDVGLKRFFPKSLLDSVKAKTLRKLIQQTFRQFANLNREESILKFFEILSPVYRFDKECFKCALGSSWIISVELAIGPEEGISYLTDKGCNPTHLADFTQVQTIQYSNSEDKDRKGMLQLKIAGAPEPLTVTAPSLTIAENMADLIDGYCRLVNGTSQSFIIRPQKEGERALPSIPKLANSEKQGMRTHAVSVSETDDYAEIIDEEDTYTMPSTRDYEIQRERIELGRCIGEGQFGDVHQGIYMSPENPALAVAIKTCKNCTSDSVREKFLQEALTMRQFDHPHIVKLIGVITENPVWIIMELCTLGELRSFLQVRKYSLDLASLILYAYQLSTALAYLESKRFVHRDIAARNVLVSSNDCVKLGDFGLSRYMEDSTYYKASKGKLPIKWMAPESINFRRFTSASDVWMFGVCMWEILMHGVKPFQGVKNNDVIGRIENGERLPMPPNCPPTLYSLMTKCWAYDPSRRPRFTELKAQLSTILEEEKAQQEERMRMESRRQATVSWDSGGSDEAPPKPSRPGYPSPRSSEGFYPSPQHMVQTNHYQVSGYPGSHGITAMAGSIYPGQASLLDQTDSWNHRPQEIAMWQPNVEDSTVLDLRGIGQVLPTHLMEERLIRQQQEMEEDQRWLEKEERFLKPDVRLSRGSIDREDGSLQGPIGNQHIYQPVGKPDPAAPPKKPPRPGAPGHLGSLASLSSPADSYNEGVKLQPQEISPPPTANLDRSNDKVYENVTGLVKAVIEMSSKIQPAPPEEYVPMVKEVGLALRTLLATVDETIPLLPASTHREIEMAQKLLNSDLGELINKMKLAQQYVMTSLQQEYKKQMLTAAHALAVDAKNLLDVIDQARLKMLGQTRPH
# [12] = tested on: Fibrinogen (Alexa647-labelled); experiment: fibrinogen binders on compound microarrays, profiling panel, artefact control for SMM control-protein annotation, biochemical, small-molecule microarray, 635/667 nm fluorescence (AID 1131); conditions: fibrinogen-A647 binding fluorescence, higher = more signal;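 also: z-score merges 667 nm fluorescence with per-spot signal-to-noise over triplicate slides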
# [13] = biological target: Follistatin (Homo sapiens) (UniProt P19883); experiment: follistatin binders on small-molecule microarrays, primary screen, biochemical, small-molecule microarray, 635/667 nm fluorescence (AID 1132); conditions: FST binding, 635 nm fluorescence, higher = more signal
# Chain of Follistatin (Homo sapiens) (P19883 whole entry, looked up): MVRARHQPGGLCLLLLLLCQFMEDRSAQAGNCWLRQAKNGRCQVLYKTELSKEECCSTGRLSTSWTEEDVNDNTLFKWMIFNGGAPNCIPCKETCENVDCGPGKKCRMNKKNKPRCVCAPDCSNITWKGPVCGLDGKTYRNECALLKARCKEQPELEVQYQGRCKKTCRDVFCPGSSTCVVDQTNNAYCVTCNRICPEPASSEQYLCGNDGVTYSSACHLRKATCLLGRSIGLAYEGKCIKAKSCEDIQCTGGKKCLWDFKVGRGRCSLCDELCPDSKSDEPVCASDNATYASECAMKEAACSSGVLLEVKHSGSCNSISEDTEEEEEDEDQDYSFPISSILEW
# [14] = biological target: Fibroblast growth factor 2 (Homo sapiens) (UniProt P09038); experiment: FGF2 binders on small-molecule microarrays, primary screen, biochemical, small-molecule microarray, 635/667 nm fluorescence (AID 1133); conditions: small-molecule microarray binding, FGF2, fluorescence 635/667; higher = more signal
# Chain of Fibroblast growth factor 2 (Homo sapiens) (P09038 whole entry, looked up): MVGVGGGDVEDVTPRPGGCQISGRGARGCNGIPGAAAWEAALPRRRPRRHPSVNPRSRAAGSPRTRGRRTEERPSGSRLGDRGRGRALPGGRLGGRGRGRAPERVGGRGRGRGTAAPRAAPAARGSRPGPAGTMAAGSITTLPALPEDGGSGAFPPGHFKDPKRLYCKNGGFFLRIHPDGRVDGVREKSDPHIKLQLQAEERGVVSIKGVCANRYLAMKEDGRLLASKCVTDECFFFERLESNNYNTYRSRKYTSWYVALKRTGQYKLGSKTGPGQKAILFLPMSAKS
# [15] = mitochondrial membrane potential change in A549 cells, profiling panel, cell-based, JC-1 fluorescence, basal, 24 h, 100 nL (AID 1138); conditions: higher = more signal;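 also: A549 lung adenocarcinoma cells under basal conditions with no added stimulus; test concentration not given here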
# Lefty1 = Lefty1 binders on small-molecule microarrays, primary screen, biochemical, small-molecule microarray, 635/667 nm fluorescence (AID 1139); conditions: small-molecule microarray binding, fluorescence 635/667; higher = more signal
# [16] = tested on: wheat germ agglutinin (Triticum aestivum), Alexa647-labelled; experiment: wheat germ agglutinin binders on compound microarrays, profiling panel, artefact control for SMM control-protein annotation, biochemical, small-molecule microarray, 635/667 nm fluorescence (AID 1140); conditions: WGA-A647 binding, 635 nm fluorescence, higher = more signal;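 also: score merges 667 nm feature emission with signal to noise over triplicate slides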
# [17] = biological target: Luciferin 4-monooxygenase (Photinus pyralis) (UniProt P08659); experiment: firefly luciferase enzyme inhibitors, primary screen, biochemical, luminescence, purified enzyme, 2006 set (AID 1141); conditions: SteadyGlo luminescence, 30 min, higher = more signal, called active from +8 up or from −8 down;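 also: cell-free assay with purified firefly luciferase at 100 ng per well in PBS; test concentration not given here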
# Chain of Luciferin 4-monooxygenase (Photinus pyralis) (P08659 whole entry, looked up): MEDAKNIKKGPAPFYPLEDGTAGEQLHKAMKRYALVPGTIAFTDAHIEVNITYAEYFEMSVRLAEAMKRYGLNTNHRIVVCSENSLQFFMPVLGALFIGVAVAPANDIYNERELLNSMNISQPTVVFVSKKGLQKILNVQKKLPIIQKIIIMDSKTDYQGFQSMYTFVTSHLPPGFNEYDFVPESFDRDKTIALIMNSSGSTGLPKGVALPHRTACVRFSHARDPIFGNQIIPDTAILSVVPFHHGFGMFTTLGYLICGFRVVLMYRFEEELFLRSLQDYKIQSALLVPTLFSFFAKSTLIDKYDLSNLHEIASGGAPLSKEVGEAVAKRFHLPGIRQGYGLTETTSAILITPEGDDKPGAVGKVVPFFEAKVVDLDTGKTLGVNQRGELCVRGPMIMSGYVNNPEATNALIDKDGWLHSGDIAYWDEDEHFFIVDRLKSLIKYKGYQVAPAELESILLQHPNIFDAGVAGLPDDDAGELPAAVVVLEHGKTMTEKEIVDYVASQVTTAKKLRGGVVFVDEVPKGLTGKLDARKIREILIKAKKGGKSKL
SMILES,composite z-score (Albumin (Bos taurus)),composite Z-score [1],composite z-score [2],composite z-score [3],composite z-score [4],composite z-score [5],composite z-score [6],composite z-score (Sam68 (KHDRBS1)),composite z-score [7],composite z-score [8],composite z-score [9],composite z-score [10],composite z-score [11],composite z-score [12],composite z-score [13],composite z-score [14],z-score [15],composite z-score (Lefty1),composite z-score [16],z-score [17]
CC(=O)OC[C@H]1O[C@H](CCON=C2[C@H]3CCn4c(=O)n(-c5ccccc5)c(=O)n4[C@H]3[C@H](O)[C@@H]3O[C@H]23)C=C[C@@H]1OC(C)=O,0.378,0.22 (inactive),0.348,0.088,0.127,0.343,-0.0654,0.283,0.47,-0.0333,-0.405,-0.169,-0.749,0.366,0.334,0.594,-0.297,0.397,-0.0229,0.416 (inactive)
CON=C1[C@H]2CCn3c(=O)n(-c4ccccc4)c(=O)n3[C@H]2[C@H](O)[C@@H]2O[C@H]12,0.103,0.119 (inactive),-0.0006,-0.121,0.0479,-0.364,0.0879,0.689,0.501,0.217,1.95,0.574,0.295,0.148,0.743,0.986,0.758,0.695,0.168,-2.49 (inactive)
O=C1CCCC=C1C(O)CCOC(c1ccccc1)(c1ccccc1)c1ccccc1 (stereo not given),0.404,0.142 (inactive),-0.158,-0.169,-0.252,-0.447,-0.146,-1.52,-0.0466,-0.542,-0.545,-0.228,-0.0057,-0.302,0.0573,0.058,-0.228,0.458,-0.129,-0.395 (inactive)
C#CCCCON=C1C[C@@H](O)[C@@H](O)[C@@H]2[C@@H]3C(=O)N(c4ccc(F)cc4F)C(=O)[C@@H]3CC[C@H]12,0.314,-0.488 (inactive),-0.122,-0.151,0.65,0.887,0.145,1.15,0.392,0.772,0.968,1.02,0.208,0.894,0.424,0.322,0.0852,0.662,0.0156,0.573 (inactive)
CO[C@H]1COC(=O)[C@@H](C)COC(=O)[C@H](C)NC(=O)CC=C[C@H]1C,-0.859,0.111 (inactive),-0.038,-0.0907,-0.328,-0.866,-0.225,0.486,1.27,-0.99,-0.79,-0.764,-0.113,-0.47,1.31,0.871,0.853,1.58,-0.379,-0.185 (inactive)
CC(C)CCN1CCc2nc(COc3ccccc3)c3c(c2C1)CO[C@@H](C)C3,0.536,0.354 (inactive),-0.0343,-0.0797,0.319,0.965,0.378,0.0676,0.119,0.432,0.683,0.132,0.233,0.602,0.0413,-0.0961,1.71,0.0377,0.451,-0.781 (inactive)
CO[C@H]1COC(=O)CC=C[C@H](C)COC(=O)[C@@H](C)NC(=O)CC=C[C@@H]1C,-0.854,0.842 (inactive),-0.179,-0.14,-0.532,-1.13,0.487,0.339,1.56,-0.582,2.07,-0.696,-0.775,-1.32,1.29,0.654,-1.61,1.72,-0.52,0.917 (inactive)
CC=CC1=C(CO)C(=O)[C@@H]2O[C@@H]2C1=O,-0.651,0.833 (inactive),-0.109,-0.102,0.298,-0.91,-0.724,-0.533,1.45,-0.579,0.366,-0.385,-0.681,-0.328,1.44,1.89,-1.06,1.34,-0.173,-0.78 (inactive)
O=C1C[C@@H](O)[C@@H](O)[C@@H]2[C@@H]3C(=O)N(C[C@@H]4CCCO4)C(=O)[C@@H]3CC[C@@H]12,-0.0039,-0.286 (inactive),0.0547,-0.111,-0.0061,0.725,0.181,0.666,0.348,0.852,0.318,0.476,0.181,0.517,0.848,0.657,0.52,0.42,0.208,-0.658 (inactive)
CC(CCN1CCCc2nc(C)c(C)cc21)=NO[C@@H](C)c1cc(-c2c(C)cc(C)cc2C)no1,0.177,0.121 (inactive),0.0789,-0.0668,0.0276,0.517,0.138,1.04,0.9,0.778,1.4,0.314,0.514,0.745,0.427,0.388,1.91,0.643,0.605,0.0678 (inactive)
CCOC(=O)[C@H](Cc1ccccc1)NC(=O)CCC1CC(OC(=O)NCc2ccc3c(c2)OCO3)CC2(CCCC(COC(=O)NCCC(C)C)O2)O1 (stereo not given in full),0.112,0.416 (inactive),0.0252,-0.0707,0.493,0.394,-0.133,0.907,0.309,1.11,0.408,0.57,0.234,0.894,0.443,1.06,-0.549,0.722,0.531,0.906 (inactive)
